Sampled rows, rich in hits. Any-hit rate of the full collection: about 2.5%.
Pol eta inh = DNA polymerase eta (human) inhibition | Q9Y253 | recombinant Pol eta, fluorescent DNA replication assay | Potency, µM (top dose mostly 114 µM), without a hit: top-dose activity change, negative = inhibition, actives largely listed as inhibitors | 390,000 tested, 1.2% active; note: % is set by controls: 0 for no effect and ±100 for the full control effect
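Pol eta at 10 nM preincubated with compounds 15 min at room temperature; reaction started with fluorescent substrate (50 nM final) and read kinetically at 0 and 10 min.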
Pol beta inh = inhibitors of human DNA polymerase beta; Potency, µM (series often up to 114 µM), inactives show top-dose activity change, negative = inhibition, usual class: inhibitors; 340,000 tested, 1.3% active; P06746; Pol beta primer extension/strand displacement, fluorescence kinetic; note: % is set by controls: 0 for no effect and ±100 for the full control effect
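Kinetic readout of DNA synthesis with strand displacement by Pol beta. Compound and 10 nM enzyme sit 15 min at room temperature; 50 nM substrate starts the reaction, read immediately and at 10 min.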
WRN inhibitor = inhibitors of human WRN helicase | Q14191 | WRN helicase unwinding, fluorescent forked duplex, kinetic | Potency, µM (highest dose often 114 µM), without a hit: top-dose activity change, negative = inhibition, usual class: inhibitors | 360,000 tested, 0.46% active; note: % is set by controls: 0 for no effect and ±100 for the full control effect; nearly all actives have a fitted effect of over 55% in size
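Screening of the MLSMR collection measured strand separation of a quenched forked DNA duplex (100 nM) by 20 nM WRN with 2 mM ATP, all final. Compounds were preincubated with enzyme 15 min at room temperature.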
Pol iota inh = inhibitors of human DNA polymerase iota; Q9UNA4; Pol iota fluorescent replication assay, 10 min; Potency, µM (top dose mostly 115 µM), without a hit: at the highest dose activity, negative = inhibition, usual class: inhibitors; 390,000 tested, 1% active; AID 588590
Target sequence (Q9UNA4 whole entry, looked up): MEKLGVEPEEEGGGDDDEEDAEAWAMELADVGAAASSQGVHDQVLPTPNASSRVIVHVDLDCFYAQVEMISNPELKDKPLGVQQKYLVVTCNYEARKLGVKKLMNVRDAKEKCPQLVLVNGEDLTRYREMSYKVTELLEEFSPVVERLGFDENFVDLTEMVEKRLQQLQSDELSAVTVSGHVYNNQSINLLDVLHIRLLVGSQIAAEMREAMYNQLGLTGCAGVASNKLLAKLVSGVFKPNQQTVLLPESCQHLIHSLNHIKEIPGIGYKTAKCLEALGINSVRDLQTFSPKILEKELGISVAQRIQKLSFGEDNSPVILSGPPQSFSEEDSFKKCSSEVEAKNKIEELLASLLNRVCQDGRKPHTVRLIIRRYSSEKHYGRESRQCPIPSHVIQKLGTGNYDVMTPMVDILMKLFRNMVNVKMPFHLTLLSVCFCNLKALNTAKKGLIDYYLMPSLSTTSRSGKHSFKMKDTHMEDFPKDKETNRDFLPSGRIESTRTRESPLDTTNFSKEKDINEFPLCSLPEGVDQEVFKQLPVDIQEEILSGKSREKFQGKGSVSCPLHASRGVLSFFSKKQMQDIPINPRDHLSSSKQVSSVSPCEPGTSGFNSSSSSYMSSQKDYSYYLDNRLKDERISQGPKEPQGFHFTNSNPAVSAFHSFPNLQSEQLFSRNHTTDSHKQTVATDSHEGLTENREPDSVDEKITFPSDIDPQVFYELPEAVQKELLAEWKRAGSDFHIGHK
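Pol iota at 10 nM preincubated 15 min with compounds at room temperature; reaction started with fluorescent substrate, 50 nM final. Fluorescence read kinetically at 0 and 10 min; buffer-only wells as negative control.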
POLK inh = DNA polymerase kappa (human) inhibition; Q9UBT6; 400,000 tested, 0.53% active; purified Pol kappa, fluorescent DNA synthesis assay, 10 min; Potency, µM (highest dose often 107 µM), for the others: at the top dose activity, negative = inhibition, actives largely listed as inhibitors; AID 588579; note: % is set by controls: 0 for no effect and ±100 for the full control effect
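10 nM Pol kappa was preincubated with compounds for 15 min at room temperature. Reaction started with 50 nM (final) substrate. Fluorescence read kinetically at 0 and 10 min.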
L3MBTL1 inh = inhibitors of human L3MBTL1; Q9Y468; AlphaScreen L3MBTL1–H3K9me1 peptide binding; Potency, µM (titrated, usually from 57.1 µM), for the others: at the top dose activity, negative = inhibition, most hits filed as inhibitors; 230,000 tested, 0.66% active; AID 485360; note: % is set by controls: 0 for no effect and ±100 for the full control effect; nearly all actives have a fitted effect of over 60% in size
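AlphaScreen proximity signal between nickel-chelate acceptor and streptavidin donor beads (final 10 ug/mL) reports binding of 50 nM L3MBTL1 to 75 nM biotin-H3 K9me1 peptide; complex incubated with compounds 30 min at room temperature; cefsulodin titration as control.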
Active calls of the source: *; ? = inconclusive; · = no result given; ! = a repeat was not active; [ ] = remark or other dose. Calls come from the whole dose curve; as a rule, active = well fitted curve in the direction sought with a large enough effect; inconclusive = small, poorly fitted or top-dose-only effect, or another doubt; inactive = no such curve, though single readings can be large; an effect the other way counts as inactive or inconclusive. Potency is the fitted concentration of half-maximal effect.

SMILES	Pol eta inh	Pol beta inh	WRN inhibitor	Pol iota inh	POLK inh	L3MBTL1 inh
N#Cc1ccc2c(c1)C[C@]1(CCCCN3C(=O)c4ccccc4C3=O)Oc3cc(-c4ccccc4)oc(=O)c3[C@H]2O1	·	-28%[22.9 µM]	·	·	·	·
CCOCCCn1c(=N)c(C(N)=S)cc2c(=O)n3cccc(C)c3nc21	-5%	-23%	-27%	?	0%	-5%
COc1ccc2c(c1)Cc1sc(NC(=O)c3ccc(Cl)cc3)nc1-2	-10%	0%	·	22µM*	?	·
O=C(N/N=C/c1c[nH]c2ccccc12)c1ccc(O)c(O)c1	?	45µM*	?	?	?	·
Cn1cc(C(=O)N/N=C/C2=C(N3CCOCC3)C(=C/c3ccc([N+](=O)[O-])cc3)/CC2)ccc1=O	?	·	-14%[57.1 µM]	50µM*	-33%	·
Cc1c([N+](=O)[O-])cc(S(=O)(=O)Nc2ccc(-c3ccc(N4CCCC4)nn3)cc2)cc1[N+](=O)[O-]	18µM*	·	-5%[11.6 µM]	?	-32%	-3%
CN(CCc1ccccc1)C(c1ccnc2ccccc12)c1nnnn1-c1ccc2c(c1)OCCO2 (stereo not drawn)	·	·	-13%	·	·	·
Cc1ccc(OCC(=O)N/N=C/C=C/c2ccco2)cc1	18µM*	-27%	-12%[11.6 µM]	16µM*	?	?
COc1ccc([N+](=O)[O-])cc1C(=O)Nc1ccc(Cc2ccncc2)cc1	4%	11µM*	0%	8%	-11%	-5%
CCOC(=O)COc1cc(-n2c(=S)[nH]c3cc(OC)c(OC)cc3c2=O)c(Cl)cc1Cl	-15%	10%	?	7%	-21%	0.71µM*
Cc1nc2ccc([N+](=O)[O-])cc2c(=O)n1Cc1cccc(Br)c1	-3%	79µM*	6%	20%	-10%	-6%
CCCCn1nnnc1C(c1cc2ccccc2o1)N1CCN(CCN(C)C)CC1 (stereo not drawn)	·	·	-4%	·	·	·
O=C(Cn1sc2ccccc2c1=O)Nc1ccccc1	-8%	·	10%	·	·	·
O=C(N/N=C/c1cccnc1)c1ccc(NC(=O)c2cccc(Cl)c2)cc1	?	8.9µM*	-32%	?	-14%	·
NC(=O)c1nsc(C(=O)N(CC(=O)NCc2ccc3c(c2)OCO3)C2CCCCC2)c1N	-17%	6%	3%	17%	7%	-2%
COc1ccccc1NS(=O)(=O)c1ccc(C(=O)OCC(=O)NCc2ccco2)cc1	?	16µM*	-25%	?	-34%	?
Cc1ccc(S(=O)(=O)N2Cc3ccccc3CC2C(=O)Nc2ccc3c(c2)OCO3)cc1 (stereo not drawn)	10µM*	22µM*	-36%	?	50µM*	·
CCc1nc2ccc(C(=O)N(CC)CC(=O)Nc3c(F)cccc3F)cc2nc1CC	35µM*	·	-5%	?	-45%	-18%
Cc1ccc(Cn2c(SCC(=O)NCc3ccco3)nc3ccsc3c2=O)cc1	6%	-21%	-3%	100µM*	-24%	-7%
N#Cc1cc([N+](=O)[O-])c(-n2nnc3ccccc32)c([N+](=O)[O-])c1	-7%	2%	-19%	0%	-15%	14%
NC(=O)c1ccc(NC(=O)CCc2nc3sc4c(c3c(=O)[nH]2)CCCC4)cc1	?	·	-25%	?	-1%	-7%
Cc1ccc(N2CC(C(=O)Nc3nnc(SCCC4OCCO4)s3)CC2=O)cc1 (stereo not drawn)	?	6%	-30%	35%	-11%	·
CC(OC(=O)c1ccc(NC(=O)CC#N)cc1)C(=O)NC(c1ccccc1)c1ccccc1 (stereo not drawn)	50µM*	·	-4%[11.6 µM]	?	-36%	2%
Cc1cc2oc3ccc(NCCCn4ccnc4)cc3c(=O)c2cc1C	56µM*	·	-28%	22µM*	-41%	·
C#CCOCCOCCOCCNc1nc(N2CCN(C(=O)CCCCCCCCCCNC(=O)Cn3cc(CCCCCN)nn3)CC2)nc(N2CCN(C(=O)CCCCCCCCCCNC(=O)[C@H](CO)n3cc(CCCCCN)nn3)CC2)n1	-17%	·	79µM*	?	3%	12%
SMILES	Pol eta inh	Pol beta inh	WRN inhibitor	Pol iota inh	POLK inh	L3MBTL1 inh
Cc1cccc2[nH]c(SCC(=O)O)nc12	-23%	-10%	2%	30%	-3%	3%
Cc1cc(C(=O)NCc2ccco2)c2ccccc2n1	-17%	-1%	-27%	80%	-1%	·
Cc1ccc(C(=O)N2N=C(c3ccc(Br)cc3)CC2c2ccccc2O)cc1 (stereo not drawn)	-16%	-27%	2%	154%	0%	0%
COc1ccc(/C=C/C(=O)OCC(=O)NC2CCS(=O)(=O)C2)cc1 (stereo not drawn)	-13%	·	7%	2%	9%	2%
Cc1ccc(CSCC(=O)N(C)CC(=O)Nc2ccccc2Cl)cc1	-14%	·	-9%	20%	-6%	2%
CCN(CC)c1cc(C)c2cc(NC(=O)c3ccccc3F)ccc2n1	-25%	31%	1%	11%	-4%[60.1 µM]	·
CCN(CC)C(=O)c1cccc(NC(=O)CCc2nc3sc4c(c3c(=O)[nH]2)CCCC4)c1	-7%	·	?	?	-8%	-4%
CS(=O)(=O)N(CC(=O)NC1CCCC1)c1ccc2c(c1)OCCO2	0%	-17%	5%	2%	-1%	6%[11.4 µM]
CC[C@]12c3[nH]c4cc(-c5ccco5)ccc4c3CCN1C(=O)[C@@H](CC(=O)NCc1ccco1)C[C@@H]2C(=O)N1CCN(C(=O)c2ccco2)CC1	-9%	·	-3%[11.6 µM]	50µM*	-12%	35µM*
NC(=S)N=Nc1c(O)n(Cc2ccc(Br)cc2)c2ccccc12	-12%	14%	1%	12%	4%	-3%
COc1ccc(/C=C/C(=O)Nc2ccc(NC(C)=O)cc2)cc1S(=O)(=O)N1CCOCC1	4%	1%	-9%	7%	-15%	·
O=C(O)CN1C(=O)N/C(=C\c2cccn2-c2ccc(P(=O)(O)O)cc2)C1=O	2%	·	·	?	-10%	-5%
Cc1c(C(=O)O)sc2nc(/C=C/c3cccc(O)c3)[nH]c(=O)c12	35µM*	-2%	?	?	-13%	·
Cc1ccc2nc(COc3ccccc3NC(=O)c3ccc(F)cc3)cc(=O)n2c1	-10%	?	·	89µM*	-15%[60.1 µM]	·
CCn1cc2nc(SCC(=O)Nc3ccccc3C(F)(F)F)n(Cc3ccc(C)cc3)c(=O)c2n1	-20%	10µM*	·	45µM*	?	·
Cc1cccc(N2C(=O)C=CC2=O)c1	-3%	·	45µM*	28%	-24%	·
CC(C)(C)n1nc2c(c1NC(=O)COc1ccc3ccccc3c1)CS(=O)(=O)C2	-7%	-9%	2%	36%	-8%	·
N#Cc1c(NC(=O)CSc2ncccn2)oc(-c2ccccc2)c1-c1ccccc1	10µM*	·	?	?	?	·
Cc1ccc(NC(=O)C2=C(c3ccccc3)S(=O)(=O)CCS2(=O)=O)cc1	-7%	6%	22µM*	?	-8%	-11%
O=C1C(O)=C(O)C(=O)C(O)=C1O	·	·	·	·	8.9µM*	·

Source: PubChem (National Center for Advancing Translational Sciences (NCATS))
